The whole screen tested about 340,000 compounds, of which about 6,200 (1.8%) were called active. Entries that show only a call come without a potency. About 10% were inconclusive and are not listed. The call rests on the fitted dose curve; in most records, active means well fitted activation curve with a large enough effect; inconclusive means small, poorly fitted or top-dose-only effect; inactive means no such curve, though single readings can be large or run the other way. This excerpt belongs to a sample that is enriched for actives.
Experiment: A quantitative high throughput screen for small molecules that induce DNA re-replication in SW480 colon adenocarcinoma cells. Further: nearly all actives have a fitted effect of over 55% in size.
Conditions: Hoechst DNA content imaging, 48 h; series mostly up to 46.1 µM
Summary of the method: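 Compounds, transferred as 23 nL by pin tool, were incubated with cells for 48 hr; DNA content per nucleus was then quantified by Hoechst staining and fluorescence plate imaging.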
Potency means the concentration at half of the fitted maximal effect.

SMILES | Potency
Cc1cc(C)nc(N/N=C/c2c(CO)cnc(C)c2O)n1 | 11.6 µM (active)
Nc1ccc2nc3c(=O)[nH]c(=S)[nH]c3nc2c1 | 4.61 µM (active)
O=C(COc1ccccc1F)NNC(=O)c1cc(Br)ccc1Cl | inactive
CCOc1ccc2nc(NCCNC(=O)C(C)(C)C)c(C)cc2c1 | inactive
COc1cc(/C=C2\Oc3ccc(C#Cc4ccc(O)cc4)cc3C2=O)cc(OC)c1 | inactive
COc1cc(OC)c(C(=O)NNC(=O)c2ccc(NS(=O)(=O)c3cccs3)cc2)cc1OC | inactive
COc1cc2c(cc1OC)CN(C(=O)c1cc(=O)c3ccccc3o1)CC2 | 13 µM (active)
COc1cc(OC)c2c(-c3cccc(-c4cccc(N)c4)c3)cc(=O)oc2c1 | 3.66 µM (active)
CCOc1ccc2nc(NCCNS(=O)(=O)c3ccccc3)c(C#N)cc2c1 | 18.4 µM (active)
Cc1ccc(C(=O)NNC(=O)c2ccc3c(c2)OCCO3)cc1 | inactive
CC(C(=O)N1CCc2ccccc21)N(C)CC(=O)Nc1ccc(F)cc1 (stereo not given) | inactive
Cc1ccc2nc(-c3cccnc3)c(NC3CCCC3)n2c1 | inactive
COc1ccc(OC)c2c(N)c(C#N)c(C(F)(F)C(F)(F)F)nc12 | inactive
Cc1nc2ccccc2nc1N/N=C/c1ccc(O)cc1O | 1.64 µM (active)
O=C(N/N=C/c1cc2c(cc1Br)OCO2)C1COc2ccccc2O1 (stereo not given) | inactive
Cc1ccc(S(=O)(=O)/N=C(/Nc2ccc3[nH]c(=O)[nH]c3c2)c2ccccc2)cc1 | inactive
CCOc1ccc(C(=O)Nc2cc(OC)ccc2OC)cc1 | inactive
COc1cccc(/C=N/Nc2ccc(S(=O)(=O)Nc3ccccc3C(=O)O)cc2[N+](=O)[O-])c1O | inactive
O=C1N[C@@H](c2ccccc2)COC(=O)[C@H](Cc2ccc(F)cc2)C/C=C\C[C@@H]1CC(=O)N(CCO)Cc1ccccc1 | inactive
O=[N+]([O-])c1ccccc1/C=C/CN1CCCC(CO)C1 (stereo not given) | inactive
Cc1c(NS(=O)(=O)c2cccc(C(=O)Nc3ccc(SC(F)F)cc3)c2)c(=O)n(-c2ccccc2)n1C | inactive
Cc1c(C(=O)Nc2ccccn2)oc2ccc(Br)cc12 | inactive
COc1ccc(C)cc1S(=O)(=O)N(CC(=O)Nc1cccc([N+](=O)[O-])c1)c1ccc(C)cc1 | inactive
COC(=O)c1ccc(CNC(=O)Cn2cc(C)c(=O)[nH]c2=O)cc1 | inactive
O=C1c2ccccc2C(=O)N1CCC#Cc1ccc2cc(C3(O)CCCCC3)oc(=O)c2c1 | inactive
Cn1c(CC(=O)NNC(=O)c2ccccc2F)nc2ccccc21 | inactive
Cc1cc(NC(=O)CSCC(=O)NC(C)c2ccccc2)no1 (stereo not given) | inactive
Cc1ccnc(NC(=O)C2CCN(S(=O)(=O)c3c(C)c(C)cc(C)c3C)CC2)c1 | 16.4 µM (active)
Cc1cccc(-n2ncc3c(=O)[nH]c(SCC(=O)Nc4cc(C)on4)nc32)c1 | inactive
COc1cc(OC)cc(C(=O)NCC(=O)OCC(=O)NC(C)CCc2ccccc2)c1 (stereo not given) | inactive

Source: PubChem BioAssay AID624297 (National Center for Advancing Translational Sciences (NCATS), 2012)
